# Data from PubChem BioAssay AID1852 (Sanford-Burnham Center for Chemical Genomics, 2009).
# In all, about 2,500 compounds went through this assay and about 1,100 (44%) were called active. So high a share suggests a set chosen from earlier hits. Some of the results follow. Unmarked numbers belong to inactive results.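 How the source made its calls: active means inhibition above 50% at 4 µM in the single-point screen; inactive means inhibition of 50% or less.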
# Experiment: blockers of TNF-a NF-kB luciferase induction – cell-based, HEK293T NF-kB-Luc, luminescence, selectivity assay for NOD1/NOD2 signaling inhibitor project, primary screen (AID 1852)
# Conditions: TNF-a induced, 14 h, at 4 µM, stronger effect = higher value
row,Compound,inhibition
1,O=C(c1[nH]nc2c1CCc1ccccc1-2)N1CCN(Cc2ccc3c(c2)OCO3)CC1,45.6%
2,Cc1ccc(C(=O)NC(=S)N(C)C2CCCCC2)cc1Br,106% (active)
3,CCc1nc(SCC(=O)N2CCN(c3ccccc3)CC2)c2oc3ccccc3c2n1,0.6%
4,COc1ccc(/C=N/NC(=O)c2ccc(Br)o2)cc1Cn1cc([N+](=O)[O-])cn1,-16%
5,Oc1ccc2ccccc2c1N=Nc1ccccn1,95.8% (active)
6,CC(C)CC(=O)/C=C/n1c(=S)oc2ccccc21,76.6% (active)
7,COc1ccc(C(=O)n2cc(C(=O)c3cc(C)ccc3O)cn2)cc1OC,36.5%
8,CCOC(=O)C(=CNc1ccc2c(c1)c1ccccc1n2CC)C(=O)OCC,17.5%
9,O=C1NC(=O)/C(=C/c2ccccc2OCc2ccccc2)S1,16.2%
10,Cc1conc1NC(c1cccs1)c1ccc2cccnc2c1O (stereo not drawn),14.1%
11,COc1cc(/C=C2\C(=N)N3N=C(S(C)(=O)=O)SC3=NC2=O)ccc1OCCOc1ccc(C)cc1,-39.5%
12,O=C(COc1ccc(Cl)cc1Cl)Nc1ccc(C(=O)Nc2ccccc2C(=O)O)cc1,53.4% (active)
13,N#Cc1cccc(NC(=O)COC(=O)c2ccccc2C(=O)c2ccc(Cl)c([N+](=O)[O-])c2)c1,83.2% (active)
14,O=C(c1cc(COc2cccc3cnccc23)on1)N1CCC(c2ccccc2Cl)C1 (stereo not drawn),72.7% (active)
15,CCc1cc(C(=O)N/N=C/c2ccc(O)cc2O)c2ccccc2n1,50.7% (active)
16,CCc1c(C)sc2nc(C(C)C)nc(SCC(=O)N3CCc4ccccc4C3)c12,53.6% (active)
17,O=[N+]([O-])c1ccc(O)c(Nc2ncnc3ccccc23)c1,4.9%
18,O=C(c1cc2nc(-c3ccc(F)cc3)cc(C(F)(F)F)n2n1)N1CCCCC1c1cccnc1 (stereo not drawn),34.3%
19,COc1cc(OC)c(N(C)S(=O)(=O)c2cccc(C(=O)OCC(=O)c3c[nH]c4ccccc34)c2)cc1Cl,92.4% (active)
20,CC(CN1CCOCC1)OC(=O)Cc1ccc(Cl)cc1 (stereo not drawn),12.4%

row,Compound,inhibition
1,Cc1ccccc1-n1cnc2c(sc3nc(N4CCOCC4)c4c(c32)CCCC4)c1=O,18.7%
2,CCCCCCCn1ccc(=N)cc1,20.9%
3,Cn1c(Sc2ccc(Cl)cc2)c(C=O)c2ccccc21,34.4%
4,O=C(Nc1ccc(Cl)cn1)c1ccc(Br)c(S(=O)(=O)N2CCCCC2)c1,39.5%
5,N#CC1=C(SCC(=O)NC23CC4CC(CC(C4)C2)C3)NC(=O)C(C#N)C12CCCCC2 (stereo not drawn),66.1% (active)
6,CCc1nc2ccccc2c(C(=O)OCC(=O)Nc2cccc(S(=O)(=O)N3CCOCC3)c2)c1C,-0.6%
7,Cc1cc(C)c(S(=O)(=O)/N=C2/C=C(Sc3ncn[nH]3)C(=O)c3ccccc32)cc1C,75.1% (active)
8,C/C(=N\NC(=O)c1nnn(-c2nonc2N)c1-c1ccccc1)c1ccccc1O,93.1% (active)
9,O=c1c2c(nc3c(-c4ccc(Cl)cc4)c[nH]n13)CCCC2,75.3% (active)
10,CC1=C(C(=O)NC2CCCc3c2cnn3-c2ccc(F)cc2F)OCCO1 (stereo not drawn),40.2%
11,CCC(=O)Nc1nc2ccccc2n1Cc1ccccc1Cl,75.1% (active)
12,Cc1ccc(C)c(N2CCN(C(=S)Nc3ccc4nc(N5CCOCC5)cc(C)c4c3)CC2)c1,45.9%
13,NC(=O)c1nsc(C(=O)N(c2ccccc2F)C(C(=O)NCc2ccc(F)cc2)c2ccc(O)cc2)c1N (stereo not drawn),69.7% (active)
14,Cc1ccc(N=Cc2cc(Cc3ccccc3Cl)cc([N+](=O)[O-])c2O)c(O)c1,70.8% (active)
15,COc1ccc2c(c1)c(C(C)=O)c(C)n2-c1ccc(C(C)=O)cc1,71.3% (active)
16,Cc1ccc(C)c(N=Nc2ccc(O)c3ncccc23)c1,42.5%
17,COc1ccc(Cl)cc1/C=C/c1ccc2cccc(O)c2n1,47.4%
18,COc1ccc(-n2cc(C#N)c(=O)[nH]c2=O)cc1,47.1%
19,Cn1cccc1Cc1nnc(SCC(=O)Nc2cccc(Cl)c2)n1-c1ccc(F)cc1,11.5%
20,Cc1sc2ncnc(N3CCN(S(=O)(=O)c4ccc(F)cc4)CC3)c2c1C,15%

row,Compound,inhibition
1,O=C(CCl)N1c2ccccc2OCC1c1ccccc1 (stereo not drawn),62.2% (active)
2,Oc1c(CN2CCN(c3ccc(F)cc3)CC2)cc(Cl)c2cccnc12,17.1%
3,Cc1cc(NC(=O)/C=C/c2ccc(F)cc2)n(-c2nc3ccccc3[nH]2)n1,-3.9%
4,Cc1nn(-c2ccccc2)c(Cl)c1CN(C(=O)CCl)c1cccc2ccccc12,14.9%
5,Cc1sc(NC(=O)c2ccccc2)c(C(c2ccccn2)N2CCN(CCO)CC2)c1C (stereo not drawn),51.9% (active)
6,Cc1ccccc1C(=O)N1CCN(c2ccccn2)CC1,48.2%
7,COc1ccc(O)c(CNn2c(-c3ccc(Br)cc3)nc3ccccc3c2=O)c1,12.6%
8,CCc1ccc(N(CC)c2ncnc3nc[nH]c23)cc1,82.5% (active)
9,COc1ccc2[nH]c3c(c2c1)CCN1C(=O)N([C@@H](C)C(=O)NC2CC2)C(=O)[C@]31C,24.6%
10,Cc1ccc(Cc2cnc(N3C(=N)SC(C)C3=O)s2)cc1 (stereo not drawn),103% (active)
11,O=C(Nc1sc2c(c1C(=O)O)CCCC2)c1ccc(F)cc1,-13.9%
12,CCn1nc(C)c(C(=O)Nc2cc(Oc3cc(C)cc(C)c3)cc([N+](=O)[O-])c2)c1C,24.6%
13,COc1ccc(Br)cc1/C=C/C(=O)c1ccc(NC(C)=O)cc1,94.8% (active)
14,CC1Cc2cc(S(=O)(=O)N3CCN(c4ccc(Cl)cc4)CC3)ccc2N1C(=O)C1CC1 (stereo not drawn),8.4%
15,CC(=O)N1CC(C)Sc2ccc(S(=O)(=O)NCCc3ccc(C)cc3)cc21 (stereo not drawn),44.7%
16,CCCCCCc1cc2cc(C(=O)OCC)c(=O)oc2cc1O,9.4%
17,Cc1cccc(NC2=C/C(=N/S(=O)(=O)c3cccs3)c3ccccc3C2=O)c1,63.9% (active)
18,O=C(Nc1ccc(N2CCCC2)c(Cl)c1)c1ccc([N+](=O)[O-])o1,-26.1%
